Data reported in PubChem BioAssay (EPA / NIEHS).
Active and inactive are the calls of the source. Rule for the calls: active = hit-call score of the fitted dose curve at least 0.9, where 1 is the maximum; inactive = score below 0.9.

Target: Transcription factor E2F1 (Homo sapiens) (UniProt Q01094)
Assay: ATG_E2F_CIS: Attagene CIS-FACTORIAL HepG2 Assay for human E2F Transcription Factor 1 (AID 2282935)
Conditions: HepG2 Attagene cis-reporter, E2F reporter RNA transcripts; actives raise or lower the signal
Protocol: ATG_CIS is a cell-based, multiplexed-readout assay that uses HepG2, a human liver cell line, with measurements taken at 24 hours after chemical dosing in a 24-well plate.ATG_E2F_CIS is one of 52 assay component(s) measured or calculated from the ATG_CIS assay. It is designed to make measurements of mRNA induction, a form of inducible reporter, as detected with fluorescence intensity signals by Reverse transcription polymerase chain reaction (RT-PCR) and Capillary electrophoresis technology.Data from the assay component ATG_E2F_CIS was analyzed into 1 assay endpoint. This assay endpoint, ATG_E2F_CIS, was analyzed with bidirectional fitting relative to DMSO as the negative control and baseline of activity. Using a type of inducible reporter, measures of mRNA for gain or loss-of-signal activity can be used to understand the reporter gene at the transcription factor-level as they relate to the gene E2F1. Furthermore, this assay endpoint can be referred to as a primary readout, because this assay has produced multiple assay endpoints where this one serves a reporter gene function. To generalize the intended target to other relatable targets, this assay endpoint is annotated to the dna binding intended target family, where the subfamily is E2F transcription factor.
Human liver HepG2 cells are transiently transfected with multiple reporter transcription units (MRTUs) in 6-well plates using FuGene 6 reagent (Roche; 3 ml FuGene/1 mg DNA). The MRTU constructs are regulated by a cis-regulating element (promoter). […] A major difference between the CIS and TRANS system is that in CIS activities of endogenous TFs are measured, whereas the TRANS assay evaluates changes in activities of exogenous, chimeric NR-Gal4 proteins. […] At the end of 24 hour incubation, total RNA was isolated using TriZol reagent (Invitrogen). The isolated RNA is then reverse-transcribed using oligo(dT) primer and Mo-MLV reverse transcriptase (Invitrogen) with DNAse I (Ambion) treatment for 30 min. The one-tenth of the produced cDNA was amplified by PCR using Taq DNA polymerase (Invitrogen) and two reporter sequence-specific primers. The PCR products were fluorescently labeled by primer extension with 6-arboxyfluorescein (6-FAM) 5'-labeled reporter sequence-specific primer (2 min at 95 C, 20 s at 68 C and 10 min at 72 C) and these products were digested with 5U of HpaI (New England Biolabs) for 2h at 37 C. The fragments were purified using Qiaquick PCR columns (Qiagen), analyzed on an ABI 3130xL genetic analyzer (Applied Biosystems) with peak positions identified by using a set of X-rhodamine (ROX)-labeled MapMarker1000 molecular weight standards (BioVentures). The raw capillary electrophoresis data was processed using Attagraph software (Attagene).

Transcription factor E2F1 (Homo sapiens), sequence (Q01094 whole entry, looked up): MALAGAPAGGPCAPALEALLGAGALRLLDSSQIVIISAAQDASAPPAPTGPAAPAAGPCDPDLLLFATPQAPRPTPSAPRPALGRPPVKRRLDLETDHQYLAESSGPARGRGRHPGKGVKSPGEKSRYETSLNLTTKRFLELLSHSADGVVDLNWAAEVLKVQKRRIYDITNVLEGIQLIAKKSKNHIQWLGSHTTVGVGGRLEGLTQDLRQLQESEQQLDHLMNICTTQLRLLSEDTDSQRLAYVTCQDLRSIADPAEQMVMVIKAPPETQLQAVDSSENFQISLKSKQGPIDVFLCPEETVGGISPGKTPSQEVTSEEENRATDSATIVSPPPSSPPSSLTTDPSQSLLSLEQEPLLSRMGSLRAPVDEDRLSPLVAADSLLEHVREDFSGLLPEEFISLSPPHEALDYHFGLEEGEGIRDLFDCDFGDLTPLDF

Compound | outcome
O=S(=O)(OCC(F)F)C(F)(F)F | inactive
FC(F)(F)C(F)(F)C(F)(F)C(F)(F)C(F)(F)CCI | inactive
CC(CCl)OP(=O)(OC(C)CCl)OC(C)CCl (stereo not given) | inactive
CCCCCCC(C)OC(=O)CCCCC(=O)OC(C)CCCCCC (stereo not given) | inactive
CC(C)=CCCC(C)CCOC(=O)C(C)C (stereo not given) | inactive
OC[C@@H](O)[C@@H](O)[C@H](O)[C@@H](O)CO | inactive
O=C(CC(=O)C(F)(F)C(F)(F)F)C(F)(F)F | inactive
CCCCCCCCC(F)(F)C(F)(F)C(F)(F)C(F)(F)C(F)(F)C(F)(F)F | inactive
FC(F)(F)C(F)(F)C(F)(F)C(F)(F)C(F)(F)C(F)(F)C(F)(F)I | inactive
FC(F)(F)C(F)(F)C(F)(F)C(F)(F)C(F)(F)C(F)(F)C(F)(F)C(F)(F)CCS | inactive
C1COCCN1 | inactive
O=C(O)C(F)(OC(F)(F)C(F)(OC(F)(F)C(F)(OC(F)(F)C(F)(F)C(F)(F)F)C(F)(F)F)C(F)(F)F)C(F)(F)F (stereo not given) | inactive
FC(F)(F)C(F)(F)C(F)(F)C(F)(F)C(F)(F)C(F)(F)CC1CO1 (stereo not given) | inactive
CC/C=C\CCOC(C)=O | inactive
O=C(O)C(F)(F)C(F)(F)C(F)(F)C(F)(F)F | inactive
CCCCCC=O | inactive
C=CC(=O)OCC(F)(F)C(F)(F)C(F)(F)C(F)(F)C(F)(F)C(F)(F)C(F)(F)F | inactive
FC(F)(F)C(F)(F)C(F)(F)C(F)(F)C(F)(F)C(F)(F)C(F)(F)Br | inactive
Nc1cc(Cl)c(N)c(Cl)c1 | inactive
COC(=O)CCC(F)(F)C(F)(F)C(F)(F)C(F)(F)F | inactive

Compound | outcome
FC(F)(F)C(F)(F)C(F)(F)C(F)(F)C(F)(F)C(F)(F)CCS | inactive
O=C(O)C(F)(F)C(F)(F)OC(F)(F)F | inactive
CCCCCCOC(=O)c1ccccc1O | inactive
CCC(=O)OCCc1ccccc1 | inactive
FC(F)(F)C(F)(F)C(F)(F)N(C(F)(F)C(F)(F)C(F)(F)F)C(F)(F)C(F)(F)C(F)(F)F | inactive
CN(C)Cc1ccccc1O | inactive
CCN(Cc1cccc(S(=O)(=O)O)c1)c1ccc(C(=C2C=CC(=[N+](CC)Cc3cccc(S(=O)(=O)O)c3)C=C2)c2ccc(O)cc2S(=O)(=O)[O-])cc1 | inactive
OCC(F)(F)C(F)(F)C(F)(F)C(F)F | inactive
FC(F)(F)C(F)(F)C(F)(F)CI | inactive
OCCCC(F)(F)C(F)(F)C(F)(F)F | inactive
CC(C)(C)c1ccc(OC2CCCCC2O)cc1 (stereo not given) | inactive
CCCCCCCCCCCCCCCC[N+](C)(C)Cc1ccccc1 | inactive
C=C(C)C(=O)OCC(F)(F)C(F)(F)C(F)(F)C(F)(F)C(F)(F)C(F)(F)C(F)(F)F | inactive
Cc1cccc(N(C)C)c1 | inactive
CC(=O)Nc1ccc(N=Nc2cc(C)ccc2O)cc1 | inactive
FC(F)(F)C(F)(F)C(F)(F)C(F)(F)C(F)(F)C(F)(F)C(F)(F)C(F)(F)F | inactive
CO[Si](OC)(c1ccccc1)c1ccccc1 | inactive
OCC(F)(F)C(F)(F)C(F)(F)F | inactive
O=S(=O)(OCCOC(F)(F)F)C(F)(F)F | inactive
CCCCOc1ccc(N)cc1 | inactive
